Experimental findings from PubChem BioAssay (EPA / NIEHS) are described below.

Assay [1] has as its target rat Vasopressin 1 Receptor (V1), Avpr1a (gene 25107) (UniProt P30560). The experiment in a line: NVS_GPCR_rV1: NovaScreen (NVS) G Protein-Coupled Receptor Assay for rat Vasopressin 1 Receptor (V1) (AID 2283316). The method in brief:
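Radioligand binding on rat liver membranes, 1.5 h incubation, filter-based scintillation counting. Single 25 uM screen in duplicate; chemicals meeting threshold (e.g. 30% inhibition) run in concentration-response up to 50 uM.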

The target of assay [2] is rat Opioid Receptor, Non-selective Binding, Oprm1 (gene 25601) (UniProt P33535). The assay can be described thus: NVS_GPCR_rOpiate_NonSelective: NovaScreen (NVS) G Protein-Coupled Receptor Assay for rat Opioid Receptor, Non-selective Binding (AID 2283318). The method in brief: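 Rat forebrain membranes, cell-free radioligand binding with filter-based scintillation counting, read 1.5 h after dosing. Primary screen in duplicate at 25 uM; actives retested in concentration series. Loss of signal versus DMSO baseline scored.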

Assay [3] has as its target Sodium channel protein type 1 subunit alpha (Rattus norvegicus) (UniProt P04774). The assay can be described thus: NVS_IC_rNaCh_site2: NovaScreen (NVS) Ion Channel Assay for rat Sodium Channel, Site 2 (NaCh) (AID 2283322).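 Also: hit means loss of radioligand binding signal relative to DMSO so AC50 marks displacement.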 An outline of the steps: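 Membranes: rat forebrain. Format: competitive radioligand displacement, filter separation, scintillation readout, 1 h exposure. Primary screen in duplicate at 25 uM; actives retested in concentration series.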

The target in assay [4] is human Peripheral-type Benzodiazepine Receptor (PBR), TSPO (gene 706) (UniProt P30536). The experiment in a line: NVS_MP_hPBR: NovaScreen (NVS) Membrane Protein Assay for human Peripheral-type Benzodiazepine Receptor (PBR) (AID 2283331).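 Also: hits reduce radioligand binding relative to DMSO baseline.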 The method in brief: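 Scintillation counts of filter-bound radioligand served as read-out after 1 h chemical dosing of human colonic membrane preparations. Activity was scored as signal loss against DMSO; initial duplicates at 25 uM, confirmatory concentration series afterward.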

Assay [5] addresses rat Peripheral-type Benzodiazepine Receptor (PBR), Tspo (gene 24230) (UniProt P16257). The experiment in a line: NVS_MP_rPBR: NovaScreen (NVS) Membrane Protein Assay for rat Peripheral-type Benzodiazepine Receptor (PBR) (AID 2283335). An outline of the steps: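 Radioligand displacement, rat kidney membrane prep, 1 h exposure, filter-based scintillation read; DMSO baseline, loss-of-signal scored. Primary screen at 25 uM in duplicate, actives followed up in concentration series.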

For assay [6], the target named is Voltage-dependent N-type calcium channel subunit alpha-1B (Rattus norvegicus) (UniProt Q02294). The experiment in a line: NVS_IC_rCaChN: NovaScreen (NVS) Ion Channel Assay for rat Calcium Channel, Type N (CaChN) (AID 2283317).
Assay [7] has as its target rat Glutamate, AMPA Site (AMPA), Gria1 (gene 50592) (UniProt P19490). The assay can be described thus: NVS_LGIC_rAMPA: NovaScreen (NVS) Ligand-Gated Ion Channel Assay for rat Glutamate, AMPA Site (AMPA) (AID 2283324). An outline of the steps:
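Rat forebrain membranes; radioligand binding read 1 h after dosing by filtration and scintillation counting. Duplicate single-point screen at 25 uM, then concentration-response to 50 uM for threshold hits (e.g. 30% inhibition); loss of signal vs DMSO.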

Assay [8] has as its target Voltage-gated inwardly rectifying potassium channel KCNH2 (Homo sapiens) (UniProt Q12809). The assay can be described thus: NVS_IC_hKhERGCh: NovaScreen (NVS) Ion Channel Assay for human Potassium Channel ERG (KhERGCh) (AID 2283333). The method in brief:
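Cell-free radioligand competition binding on hERG protein extracted from CHO cells, read by filter-based scintillation counting 0.75 h after dosing. Primary screen at 25 uM in duplicate, actives followed in concentration series. Signal loss fitted versus DMSO.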

Assay [9] can be described thus: NVS_IC_rCaDHPRCh_L: NovaScreen (NVS) Ion Channel Assay for rat Calcium Channel, Type L, Dihydropyridine Site (CaDHPRCh_L) (AID 2283320). The method in brief:
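Radioligand binding to dihydropyridine site on rat cortical membranes, filter-based scintillation counting, 1 h after dosing. Screened in duplicate at 25 uM; actives rerun in concentration-response up to 50 uM. Loss of signal versus DMSO baseline.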

Assay [10] concerns the target bovine Gamma-Aminobutyric Acid Type A Receptor BDZ, alpha 5 site (GABARa5), GABRA5 (gene 523515) (UniProt Q08E50). The experiment in a line: NVS_LGIC_bGABARa5: NovaScreen (NVS) Ligand-Gated Ion Channel Assay for bovine Gamma-Aminobutyric Acid Type A Receptor BDZ, alpha 5 site (GABARa5) (AID 2283323). The method in brief: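 Radioligand competitive displacement binding on bovine hippocampal membranes, read 1 hr after dosing by filter-based scintillation counting. Primary screen at 25 uM in duplicate; actives (e.g. ≥30% inhibition) then run in concentration-response up to 50 uM.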

Assay [11] addresses rat Neonicotinoid receptor (NNR), Chrna7 (gene 25302) (UniProt Q05941). The assay can be described thus: NVS_LGIC_rNNR_BungSens: NovaScreen (NVS) Ligand-Gated Ion Channel Assay for rat Neonicotinoid receptor (NNR) (AID 2283315). An outline of the steps: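 Radioligand displacement binding on rat cortical membranes, 2.5 h incubation, filtration and scintillation counting. Loss of specific binding fitted relative to DMSO.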

Assay [12] has as its target bovine Gamma-Aminobutyric Acid Type A Receptor BDZ, alpha 1 site (GABARa1), GABRA1 (gene 780973) (UniProt P08219). The experiment in a line: NVS_LGIC_bGABARa1: NovaScreen (NVS) Ligand-Gated Ion Channel Assay for bovine Gamma-Aminobutyric Acid Type A Receptor BDZ, alpha 1 site (GABARa1) (AID 2283321). An outline of the steps:
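Radioligand competition binding on bovine cortical membranes, 0.75 h, filter-based scintillation counting. Primary single concentration 25 uM in duplicate; actives rerun in concentration-response to 50 uM max. Loss of signal fitted versus DMSO.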

Assay [13] addresses rat Glutamate, NMDA Agonist Site (GluNMDA), Grin1 (gene 24408) (UniProt P35439). The experiment in a line: NVS_LGIC_rGluNMDA_Agonist: NovaScreen (NVS) Ligand-Gated Ion Channel Assay for rat Glutamate, NMDA Agonist Site (GluNMDA) (AID 2283327). The method in brief: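 Rat forebrain membranes, radioligand binding in the agonist-site protocol; 1 h after dosing; filter-based scintillation counting. Single-concentration duplicate screen at 25 uM, then concentration-response up to 50 uM for actives; gain-of-signal vs DMSO.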

The target in assay [14] is rat Oxytocin Receptor (OXT), Oxtr (gene 25342) (UniProt P70536). The assay can be described thus: NVS_GPCR_rOXT: NovaScreen (NVS) G Protein-Coupled Receptor Assay for rat Oxytocin Receptor (OXT) (AID 2283330). The method in brief: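 Radioligand displacement on rat uterine membranes, 1 h incubation, filter-based scintillation counting. Chemicals were screened in duplicate at 25 uM, and those passing threshold were retested in concentration-response up to 50 uM. Loss of binding was fitted versus DMSO.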

Assay [15] deals with NCBI gene 24521. The assay can be described thus: NVS_IC_rKATPCh: NovaScreen (NVS) Ion Channel Assay for rat Potassium Channel, ATP-Sensitive (KATPCh) (AID 2283319). The method in brief: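 Rat cortical membranes; radioligand binding at ATP-sensitive K channel site, filter-based scintillation counting 2 h after dosing. Single-point duplicate screen at 25 uM, hits rerun in concentration-response up to 50 uM; loss of signal versus DMSO.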

For assay [16], the target named is rat Gamma-Aminobutyric Acid Type A Receptor, Non-Selective (GABAR-NonSelective), Gabra1 (gene 29705) (UniProt P62813). The assay can be described thus: NVS_LGIC_rGABAR_NonSelective: NovaScreen (NVS) Ligand-Gated Ion Channel Assay for rat Gamma-Aminobutyric Acid Type A Receptor, Non-Selective (GABAR-NonSelective) (AID 2283326). The method in brief: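 Radioligand displacement on rat whole-brain extract, 1 h, filter scintillation readout; signal loss fitted versus DMSO. Primary screen in duplicate at 25 uM; hits (e.g. ≥30% inhibition) retested in concentration-response up to 50 uM.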

Each structure is given as a SMILES string. Values joined by “and” are separate entries in the source; they are usually repeats but may differ in a detail not shown here. Equal entries are not always repeated. Results filed as inconclusive are left out. Where a structure was tested more than once in an assay, its records may differ in their call. Active and inactive are the calls of the source. The calls were made as follows: active = hit-call score of the fitted dose curve at least 0.9, where 1 is the maximum; inconclusive = response in the unintended direction; inactive = score below 0.9.

rat Neonicotinoid receptor (NNR), Chrna7 (gene 25302), sequence (Q05941 whole entry, looked up): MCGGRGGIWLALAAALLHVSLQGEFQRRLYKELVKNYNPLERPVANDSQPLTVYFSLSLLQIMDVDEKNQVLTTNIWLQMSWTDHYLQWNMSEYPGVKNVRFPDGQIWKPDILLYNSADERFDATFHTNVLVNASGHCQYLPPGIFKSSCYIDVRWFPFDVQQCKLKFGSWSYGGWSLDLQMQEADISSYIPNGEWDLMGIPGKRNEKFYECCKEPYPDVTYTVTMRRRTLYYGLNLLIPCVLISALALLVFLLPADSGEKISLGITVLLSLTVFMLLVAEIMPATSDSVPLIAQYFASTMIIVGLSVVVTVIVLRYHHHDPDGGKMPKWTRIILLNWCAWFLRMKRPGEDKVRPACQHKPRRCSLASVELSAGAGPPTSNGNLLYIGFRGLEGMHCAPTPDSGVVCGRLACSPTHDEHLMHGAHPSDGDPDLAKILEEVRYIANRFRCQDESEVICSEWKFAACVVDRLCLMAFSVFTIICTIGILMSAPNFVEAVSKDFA
bovine Gamma-Aminobutyric Acid Type A Receptor BDZ, alpha 5 site (GABARa5), GABRA5 (gene 523515), sequence (Q08E50 whole entry, looked up): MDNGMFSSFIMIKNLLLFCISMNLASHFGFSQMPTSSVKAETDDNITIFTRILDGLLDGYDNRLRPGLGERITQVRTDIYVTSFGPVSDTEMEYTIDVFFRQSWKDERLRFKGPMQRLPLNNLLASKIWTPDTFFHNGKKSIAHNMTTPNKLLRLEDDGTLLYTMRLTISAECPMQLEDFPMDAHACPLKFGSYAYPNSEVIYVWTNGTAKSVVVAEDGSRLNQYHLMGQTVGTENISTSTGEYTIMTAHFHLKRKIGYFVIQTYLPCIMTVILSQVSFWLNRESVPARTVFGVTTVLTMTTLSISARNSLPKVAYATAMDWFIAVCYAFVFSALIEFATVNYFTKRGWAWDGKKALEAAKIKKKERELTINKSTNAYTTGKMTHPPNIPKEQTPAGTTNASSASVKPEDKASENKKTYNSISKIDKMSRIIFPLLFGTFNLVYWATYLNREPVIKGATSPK
rat Peripheral-type Benzodiazepine Receptor (PBR), Tspo (gene 24230), sequence (P16257 whole entry, looked up): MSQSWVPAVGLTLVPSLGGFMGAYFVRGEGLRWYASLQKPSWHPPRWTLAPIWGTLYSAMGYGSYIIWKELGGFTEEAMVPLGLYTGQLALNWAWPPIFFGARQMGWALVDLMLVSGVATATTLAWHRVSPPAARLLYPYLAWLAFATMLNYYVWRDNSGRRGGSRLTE
rat Vasopressin 1 Receptor (V1), Avpr1a (gene 25107), sequence (P30560 whole entry, looked up): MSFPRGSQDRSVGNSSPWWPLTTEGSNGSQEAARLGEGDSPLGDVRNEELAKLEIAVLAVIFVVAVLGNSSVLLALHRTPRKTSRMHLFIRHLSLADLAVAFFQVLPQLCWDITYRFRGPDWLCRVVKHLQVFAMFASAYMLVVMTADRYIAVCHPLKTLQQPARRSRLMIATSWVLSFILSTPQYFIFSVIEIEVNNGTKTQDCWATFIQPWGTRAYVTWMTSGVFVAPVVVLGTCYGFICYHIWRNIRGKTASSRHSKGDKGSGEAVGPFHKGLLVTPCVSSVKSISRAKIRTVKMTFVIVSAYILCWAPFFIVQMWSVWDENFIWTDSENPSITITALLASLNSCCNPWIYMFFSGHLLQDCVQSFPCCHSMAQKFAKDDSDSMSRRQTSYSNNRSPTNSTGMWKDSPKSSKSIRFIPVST
rat Opioid Receptor, Non-selective Binding, Oprm1 (gene 25601), sequence (P33535 whole entry, looked up): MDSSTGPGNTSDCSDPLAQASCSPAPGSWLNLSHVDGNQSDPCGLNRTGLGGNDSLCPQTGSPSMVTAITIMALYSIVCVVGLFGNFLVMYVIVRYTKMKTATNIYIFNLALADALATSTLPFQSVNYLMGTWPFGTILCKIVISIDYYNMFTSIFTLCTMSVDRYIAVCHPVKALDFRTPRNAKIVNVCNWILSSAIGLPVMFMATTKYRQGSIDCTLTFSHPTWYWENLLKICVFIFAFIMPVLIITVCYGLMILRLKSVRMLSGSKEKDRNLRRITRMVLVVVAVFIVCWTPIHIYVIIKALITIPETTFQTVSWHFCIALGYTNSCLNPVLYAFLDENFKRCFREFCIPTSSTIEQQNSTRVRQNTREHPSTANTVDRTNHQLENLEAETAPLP
bovine Gamma-Aminobutyric Acid Type A Receptor BDZ, alpha 1 site (GABARa1), GABRA1 (gene 780973), sequence (P08219 whole entry, looked up): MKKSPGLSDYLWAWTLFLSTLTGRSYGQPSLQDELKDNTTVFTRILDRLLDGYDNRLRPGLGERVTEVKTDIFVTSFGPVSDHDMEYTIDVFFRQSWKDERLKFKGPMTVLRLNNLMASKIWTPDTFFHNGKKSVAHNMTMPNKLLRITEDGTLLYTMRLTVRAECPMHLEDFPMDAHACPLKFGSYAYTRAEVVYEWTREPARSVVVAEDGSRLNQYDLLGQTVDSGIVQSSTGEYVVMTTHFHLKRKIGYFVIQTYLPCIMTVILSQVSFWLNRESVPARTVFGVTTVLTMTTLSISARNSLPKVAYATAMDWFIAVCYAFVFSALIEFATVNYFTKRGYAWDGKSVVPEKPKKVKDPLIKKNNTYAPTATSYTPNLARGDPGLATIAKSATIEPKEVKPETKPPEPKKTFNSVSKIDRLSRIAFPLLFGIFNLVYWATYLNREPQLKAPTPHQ
human Peripheral-type Benzodiazepine Receptor (PBR), TSPO (gene 706), sequence (P30536 whole entry, looked up): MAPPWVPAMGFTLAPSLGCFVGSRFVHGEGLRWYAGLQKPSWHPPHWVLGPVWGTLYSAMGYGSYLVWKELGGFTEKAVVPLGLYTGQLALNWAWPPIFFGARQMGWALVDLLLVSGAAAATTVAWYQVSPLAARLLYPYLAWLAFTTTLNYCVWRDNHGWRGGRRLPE
rat Gamma-Aminobutyric Acid Type A Receptor, Non-Selective (GABAR-NonSelective), Gabra1 (gene 29705), sequence (P62813 whole entry, looked up): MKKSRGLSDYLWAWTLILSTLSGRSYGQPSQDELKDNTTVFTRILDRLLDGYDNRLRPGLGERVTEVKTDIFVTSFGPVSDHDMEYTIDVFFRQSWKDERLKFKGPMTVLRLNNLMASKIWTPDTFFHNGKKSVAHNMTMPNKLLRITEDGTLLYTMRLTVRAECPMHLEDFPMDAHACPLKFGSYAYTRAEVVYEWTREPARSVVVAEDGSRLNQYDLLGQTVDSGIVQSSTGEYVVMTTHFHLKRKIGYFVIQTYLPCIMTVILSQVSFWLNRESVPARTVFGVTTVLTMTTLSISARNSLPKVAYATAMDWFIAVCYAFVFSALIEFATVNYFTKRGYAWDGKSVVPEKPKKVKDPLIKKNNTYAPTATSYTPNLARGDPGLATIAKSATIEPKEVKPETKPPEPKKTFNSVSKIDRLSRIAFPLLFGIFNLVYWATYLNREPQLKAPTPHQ
rat Glutamate, AMPA Site (AMPA), Gria1 (gene 50592), sequence (P19490 whole entry, looked up): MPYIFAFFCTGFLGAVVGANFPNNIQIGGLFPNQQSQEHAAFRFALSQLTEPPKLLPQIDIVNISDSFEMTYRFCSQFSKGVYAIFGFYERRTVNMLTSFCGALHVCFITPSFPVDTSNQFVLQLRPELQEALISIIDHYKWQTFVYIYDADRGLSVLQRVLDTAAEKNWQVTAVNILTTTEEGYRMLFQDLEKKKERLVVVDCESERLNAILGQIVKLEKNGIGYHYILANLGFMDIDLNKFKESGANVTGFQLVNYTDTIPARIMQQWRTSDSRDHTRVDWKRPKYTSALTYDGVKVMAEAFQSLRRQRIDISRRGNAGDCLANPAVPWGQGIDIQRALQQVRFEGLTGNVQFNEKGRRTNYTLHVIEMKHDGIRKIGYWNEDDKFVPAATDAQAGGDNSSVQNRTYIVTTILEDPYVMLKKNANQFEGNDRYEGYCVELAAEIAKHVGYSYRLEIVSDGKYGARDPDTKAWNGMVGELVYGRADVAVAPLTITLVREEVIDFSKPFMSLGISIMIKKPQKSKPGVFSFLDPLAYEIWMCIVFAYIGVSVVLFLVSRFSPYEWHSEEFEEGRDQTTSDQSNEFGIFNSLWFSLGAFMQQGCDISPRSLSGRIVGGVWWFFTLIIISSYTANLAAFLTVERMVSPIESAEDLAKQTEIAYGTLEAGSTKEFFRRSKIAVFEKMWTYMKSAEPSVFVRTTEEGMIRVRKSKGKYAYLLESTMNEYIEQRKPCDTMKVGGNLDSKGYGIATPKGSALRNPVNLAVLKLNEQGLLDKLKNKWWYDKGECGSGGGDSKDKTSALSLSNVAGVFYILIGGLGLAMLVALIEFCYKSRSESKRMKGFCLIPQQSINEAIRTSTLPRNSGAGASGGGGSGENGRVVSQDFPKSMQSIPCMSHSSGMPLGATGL
rat Oxytocin Receptor (OXT), Oxtr (gene 25342), sequence (P70536 whole entry, looked up): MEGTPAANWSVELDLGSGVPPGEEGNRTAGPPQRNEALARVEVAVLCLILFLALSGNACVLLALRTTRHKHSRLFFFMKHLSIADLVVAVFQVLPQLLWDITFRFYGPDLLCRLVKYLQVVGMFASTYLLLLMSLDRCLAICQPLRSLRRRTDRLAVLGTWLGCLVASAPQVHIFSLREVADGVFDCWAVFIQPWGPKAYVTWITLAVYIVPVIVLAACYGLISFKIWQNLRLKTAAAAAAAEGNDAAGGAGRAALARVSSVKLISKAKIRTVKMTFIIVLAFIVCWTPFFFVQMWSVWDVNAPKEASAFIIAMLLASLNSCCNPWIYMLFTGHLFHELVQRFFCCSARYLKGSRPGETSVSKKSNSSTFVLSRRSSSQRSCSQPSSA

A word on the AC50: it is the concentration giving half of the maximal activity seen. Take `Oc1cc(Cl)ccc1Oc1ccc(Cl)cc1Cl`: the AC50 in assay [1] is 3.23 µM (active) and 12.1 µM (active); in [5], 5.64 µM (active) and 25.5 µM (active) and 9.13 µM (active). Besides, the compound was called inactive in [2], in assay [3], in [4] and in assay [5].

With `N#Cc1c(Cl)c(Cl)c(Cl)c(C#N)c1Cl`, the result in [6] was inactive. In addition, the AC50 in assay [4] was 9.01 µM (active).

Take `Cc1cc(C)nc(NC(=O)NS(=O)(=O)c2ccccc2C(=O)OC2COC2)n1`: the result in assay [7] and in [8] was inactive.

In the case of `CC[C@H](C)[C@H]1O[C@]2(C=C[C@@H]1C)C[C@@H]1C[C@@H](C/C=C(\C)[C@@H](O[C@H]3C[C@H](OC)[C@@H](O[C@H]4C[C@H](OC)[C@@H](O)[C@H](C)O4)[C@H](C)O3)[C@@H](C)/C=C/C=C3\CO[C@@H]4[C@H](O)C(C)=C[C@@H](C(=O)O1)[C@]34O)O2` (tested in a mixture with another compound), the results for the AC50 in assay [9], in [10] and in assay [4] were 4.89 µM (active), 8.26 µM (active) and 0.363 µM (active), respectively. In addition, in [5], the result was inactive.

As to `O=C(NC(=O)c1c(F)cccc1F)Nc1ccc(OC(F)(F)C(F)OC(F)(F)F)c(Cl)c1` (stereo unspecified), the result in [10] was inactive.

In the case of `COP(=S)(OC)Oc1ccc([N+](=O)[O-])cc1`, the compound was called inactive in assay [11] and in [12]. In addition, the AC50 is 19.5 µM (active) in assay [4] and 15700 nM (active) in assay [5].

As for `C[C@H]1[C@H](c2ccc(Cl)cc2)SC(=O)N1C(=O)NC1CCCCC1`, the compound was called inactive in assay [11].

As for `O=S(=O)(O)C(F)(F)C(F)(F)C(F)(F)C(F)(F)C(F)(F)C(F)(F)C(F)(F)C(F)(F)F`, the result in [9], in [3], in assay [13] and in [5] was inactive.

With `[2H]C1([2H])[n+]2ccccc2-c2cccc[n+]2C1([2H])[2H]`, the call in assay [12] was inactive.

On to `CC(C)(C)C(O)/C(=C\c1ccc(Cl)cc1Cl)n1cncn1` (stereo unspecified), for which the result in [6] and in assay [2] was inactive.

As to `CNC(=O)/C=C(\C)OP(=O)(OC)OC`, in assay [10], the compound was classed as inactive.

For `CC(C)(C)C(O)C(Oc1ccc(Cl)cc1)n1cncn1` (stereo unspecified), the AC50 in assay [1] is 3.04 µM (active) and 27.7 µM (active). Moreover, the compound was classed as inactive in [4] and in assay [5].

In the case of `O=C(Nc1ccccc1)Nc1cnns1`, in [10], the AC50 is 7.77 µM (active). Besides, the compound was classed as inactive in [7] and in [14].

Turning to `O=[N+]([O-])/N=C1\NCCN1Cc1ccc(Cl)nc1`, in assay [11], the half-maximal activity concentration (AC50) is 10.9 µM (active). In addition, the result in assay [4] and in assay [5] was inactive.

`CCOC1Oc2ccc(OS(C)(=O)=O)cc2C1(C)C` (stereo unspecified): the result in assay [11] and in assay [15] was inactive.

With `CCCN(CCOc1c(Cl)cc(Cl)cc1Cl)C(=O)n1ccnc1`, the AC50 in assay [1] was 6.02 µM (active); in assay [2], 14.8 µM (active); in assay [3], 14.3 µM (active); in [4], 2.59 µM (active); in [8], 8.01 µM (active); in assay [5], 53.9 nM (active). The result in assay [9] and in assay [16] was inactive.

`CCS(=O)(=O)c1cccnc1S(=O)(=O)NC(=O)Nc1nc(OC)cc(OC)n1`: the compound was classed as inactive in assay [16].

In the case of `CC(C)N(C(=O)COc1nnc(C(F)(F)F)s1)c1ccc(F)cc1`, the AC50 in assay [12] was 14.2 µM (active); in [4], 0.27 µM (active); in assay [5], 24.8 nM (active).
